# Only some compounds are listed: those with a hit (about 1.2% of all), similar ones and a draw of the others.
# Keap1 Nrf2 FP: Keap1-Nrf2 protein-protein interaction inhibitors, primary screen, biochemical, fluorescence polarization, single point; Kelch-like ECH-associated protein 1 (Homo sapiens), Q14145; Keap1 Kelch-Nrf2 peptide fluorescence polarization, 1536-well; inhibition, % at 9.4 µM; actives 0.15% (n = 340,000); AID 504523, 2011; in the data active = inhibition above about 12%; inconclusive = no clear call, values can overlap the other calls; inactive = below about 7.3%;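 note: human Keap1 Kelch domain with fluorescein labeled Nrf2 9mer peptide probe; 0% = neutral control wells and 100% = peptide positive control; higher means more block of Keap1 binding to Nrf2 peptide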
# Target sequence (Q14145 whole entry, looked up, the tested form may be a part): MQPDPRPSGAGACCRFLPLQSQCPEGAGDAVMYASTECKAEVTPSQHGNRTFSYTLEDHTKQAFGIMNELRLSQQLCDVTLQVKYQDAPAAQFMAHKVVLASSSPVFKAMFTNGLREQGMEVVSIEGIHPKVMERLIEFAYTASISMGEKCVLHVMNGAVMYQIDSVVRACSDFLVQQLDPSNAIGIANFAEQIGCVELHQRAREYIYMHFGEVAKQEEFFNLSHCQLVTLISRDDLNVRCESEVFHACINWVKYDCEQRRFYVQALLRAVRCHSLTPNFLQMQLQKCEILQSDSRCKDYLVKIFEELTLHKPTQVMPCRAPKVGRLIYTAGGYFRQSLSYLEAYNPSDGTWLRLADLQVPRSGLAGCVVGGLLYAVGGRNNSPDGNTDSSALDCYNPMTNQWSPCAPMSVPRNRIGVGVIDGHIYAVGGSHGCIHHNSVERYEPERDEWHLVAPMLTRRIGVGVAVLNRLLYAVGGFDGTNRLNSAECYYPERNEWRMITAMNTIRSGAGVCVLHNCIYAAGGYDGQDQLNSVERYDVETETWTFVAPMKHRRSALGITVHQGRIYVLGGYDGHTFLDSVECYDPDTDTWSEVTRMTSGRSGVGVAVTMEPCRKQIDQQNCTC
# MEX-5 binding: MEX-5 zinc finger RNA-binding disruptors – biochemical, C. elegans, fluorescence polarization, MLPCN library, primary screen. Zinc finger protein mex-5 (Caenorhabditis elegans), Q9XUB2. MEX-5/FITC-TCR2 RNA binding; stronger effect = lower value. activity score (negative = inhibition of binding), % at 10 µM. actives 0.38% (n = 300,000);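 active = inhibition past about -25% in most replicates, and total fluorescence under double the plate's negative control median, limit read from the data; inconclusive = replicates evenly split on the limit, or fluorescence at least double controls; inactive = too little inhibition in most replicates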;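 note: 0% = DMSO and -100% = 5 µM competing unlabeled TCR2 RNA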
# C-LANA FP: inhibitors of KSHV C-LANA binding to DNA, primary screen, biochemical, fluorescence polarization, FAM-LBS DNA, MBP-C-LANA, single point | Kaposi's sarcoma herpesvirus LANA C-terminal domain (residues 932-1162) DNA binding | inhibition, % at 9 µM | actives 0.078% (n = 340,000) | AID 504423, 2011;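 active = highest replicate inhibition at or above 60% at 9 µM, even if other replicates fall short; inactive = all replicates below 60% inhibition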;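 note: 0% = neutral control wells and 100% = 4 µM acridine orange control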
# BCLXL inh: inhibitors of human Bcl-xL, primary screen, biochemical, fluorescence polarization, HTS. GST-Bcl-xL / FITC-Bim BH3 peptide fluorescence polarization. inhibition, % at 10.9 µM. actives 0.7% (n = 320,000). AID 2129, 2009;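 active = inhibition above the mean of all tested compounds plus 3 SD, cutoff set per campaign, cut at about 30% in these data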;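 note: 0% = DMSO wells and 100% = unlabeled Bim-BH3 peptide competitor; inhibitors lower millipolarization by displacing the labeled peptide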
# eLon inh: inhibitors of E. coli Lon protease, primary screen, biochemical, fluorescence polarization; actives 0.42% (n = 360,000); AID 602123, 2011; P0A9M0; inhibition, % at 7.94 µM; purified E. coli Lon protease; in the data active = inhibition above about 13%, passing the limit was not always enough;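 note: 0% = enzyme with probe and DMSO and 100% = no enzyme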
# GLD-1 RNA inh: GLD-1/TGE RNA complex disruptors, primary screen, biochemical, fluorescence polarization; purified GLD-1 + fluorescein TGE RNA; actives 0.44% (n = 320,000); inhibition, % at 5.96 µM; Female germline-specific tumor suppressor gld-1 (Caenorhabditis elegans), Q17339;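 active = percent inhibition above a per-plate cutoff, the plate mean of test compounds plus 3 SD, cut at about 30% in these data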;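 note: 0% = DMSO wells with GLD-1 and probe and 100% = wells lacking GLD-1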
# Keap1 Kelch bind: Keap1 Kelch domain binders by thermal stabilisation, dose response, biophysical, thermal shift, RT-PCR instrument, cherry-pick; AID 651823, 2012; actives 8% (n = 400); shares compounds with Keap1 Nrf2 FP; max delta Tm, degrees C; delta Tm; stronger effect = higher value; in the data active = max delta Tm above about 0.48 degrees C
# Sypro dye melt: Sypro Orange dye melt without protein, dose response, artefact control for Keap1-Nrf2 interaction inhibitor project, biochemical, thermal shift counterscreen, cherry-pick; shares compounds with Keap1 Nrf2 FP; Sypro Orange dye-only thermal melt, no protein, delta Tm; top dose 26 µM; delta Tm, degrees C (concentration not given with the values); 140 tested, under 10 active; AID 651858, 2012;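 active = at highest dose tested, delta Tm positive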
# eLon confirm: E. coli Lon protease inhibitor retest, confirmation, biochemical, fluorescence polarization | shares compounds with eLon inh | purified E. coli Lon | inhibition, % at 7.94 µM | actives 31% (n = 1,400); in the data active = inhibition above about 16%;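 note: 0% = enzyme with probe and DMSO and 100% = no enzyme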
# * marks the source's active call; other numbers are inactive results; ? = inconclusive; / = no result given; + = active, no number.
SMILES,Keap1 Nrf2 FP,MEX-5 binding,C-LANA FP,BCLXL inh,eLon inh,GLD-1 RNA inh,Keap1 Kelch bind,eLon confirm,others
Cc1cc[n+](-c2[nH]c(=O)sc2/C=N/NC([S-])=Nc2ccccc2)cc1C,32*,-6,48,129*,95*,131*,0.02,33*,
COc1cc(O)c2c(c1)OC(C)(C)CC2=O,-5,-4,-2,7,3,1,/,/,
CC[C@@]1(O)C(=O)OCc2c1cc1n(c2=O)Cc2cc3c(CN(C)C)c(O)ccc3nc2-1,78*,?,131*,+,+,+,-0.08,+,
Cc1cccn2c(=O)c3cc(C#N)c(=NC(=O)c4ccco4)n(Cc4ccco4)c3nc12,0,-3,1,14,3,4,/,/,
CCCc1c(C(=O)N/N=C(\CC)c2ccccc2)nnn1-c1nonc1N,/,/,/,/,-6,/,/,/,
O=c1c(-c2cc3ccccc3o2)[n+]([O-])c2ccccc2n1OCc1ccccn1,36*,-4,15,11,20*,28,-0.07,8,Sypro dye melt=-32
O=C1C=CC(=O)c2c(O)c(N3CCN(CCO)CC3)c(Cl)c(O)c21,39*,/,4,/,172*,/,-0.07,96*,Sypro dye melt=-22
C=CCOc1ccc(C2OC34CCCCC3C(C#N)(C#N)C2(C#N)C(=N)O4)cc1 (stereo not given),11*,-45*,36,104*,31*,75*,-0.08,21*,Sypro dye melt=-27
O=C(NC1CCCN(CCc2ccccc2)C1)c1c[nH]c2ccccc12 (stereo not given),-3,1,-1,-6,-5,0,/,/,
Cc1ccc(NC(=O)Cn2c(=O)cnc3ccccc32)cc1S(=O)(=O)N1CCOCC1,-4,/,1,-11,-19,-4,/,/,
O=c1[nH]c2c(s1)C=Nc1ccccc1N2,38*,-72*,54,178*,114*,144*,-0.04,149*,Sypro dye melt=-20
CCN(C)C1CN(Cc2cn(Cc3cc(C)cc(C)c3)nn2)S(=O)(=O)C1 (stereo not given),/,/,/,/,-4,/,/,/,
O=c1cc(CN(Cc2ccccc2)Cc2ccccc2)c2c(ccc3ccccc32)o1,/,/,/,/,-11,/,/,/,
O=C(Nc1cc(C(F)(F)F)ccc1Cl)C(NCc1ccccc1)c1ccccc1 (stereo not given),-6,-1,0,4,-11,1,/,/,
COc1cc(C2Nc3cc(C)c(C)cc3NC3=C2C(=O)CC(C)(C)C3)ccc1OC(C)=O (stereo not given),-6,-2,1,3,-11,2,/,/,
O=C(O)c1cc(-c2ccc(/C=C3/SC(=S)N(Cc4ccccc4)C3=O)o2)ccc1Cl,-32,/,-8,/,-116,/,/,/,
CC(C)(C)c1cc[n+](-c2[nH]c(=O)sc2/C=N/NC([S-])=Nc2ccccc2)cc1,31*,?,51,177*,165*,160*,-0.09,71*,Sypro dye melt=-23
O=C1C=CC(=O)c2c(O)c(N3CCN(CCOCCO)CC3)c(Br)c(O)c21,25*,/,10,/,126*,/,0.08,114*,
CNc1ccc2c3c(cccc13)C(=O)N(C)C2=O,109*,?,109*,178*,+,119*,0,+,
CN(C)S(=O)(=O)c1ccc2c(c1)nc(CCC(=O)NCC(=O)Nc1ccc(F)c(F)c1F)n2C,/,/,/,/,7,/,/,/,
Cc1cc2nc3c(=O)[nH]c(=O)[nH]c3nc2c([N+](=O)[O-])c1N,89*,/,109*,/,95*,/,0.18,182*,Sypro dye melt=-27
O=C(O)c1ccccc1NS(=O)(=O)c1cccc(NS(=O)(=O)c2cc(Br)ccc2Br)c1,2,/,0,/,7,-4,/,/,
Cc1c(N)cc(N)cc1C(=O)O,15*,-49*,24,145*,61*,128*,-0.15,14,
O=C1c2cccc3c(O)ccc(c23)C(=O)N1c1ccc(Cl)cc1,39*,-41*,71,+,+,+,0.21,+,
CCN(CC)C(=O)c1cccc(-c2csc(C(O)c3ccc(F)c(OC)c3)n2)c1 (stereo not given),/,/,/,/,-4,/,/,/,
SMILES,Keap1 Nrf2 FP,MEX-5 binding,C-LANA FP,BCLXL inh,eLon inh,GLD-1 RNA inh,Keap1 Kelch bind,eLon confirm,others
COc1ccc(NC(=S)Nc2ccc3c(c2)c(=O)n(C)n3-c2ccccc2)cc1,/,/,/,/,4,/,/,/,
COc1cccc(C2=CC(c3cccs3)n3nnnc3N2)c1 (stereo not given),15*,/,32,15,35*,15,-0.13,10,
O=S(=O)([N-]c1nc2ccccc2nc1-[n+]1ccc(-c2ccncc2)cc1)c1ccccc1,17*,-5,5,188*,47*,153*,0,131*,Sypro dye melt=-27
O=C1c2cccc3c(O)ccc(c23)C(=O)N1Cc1ccco1,37*,?,76*,/,+,/,0.29,+,
O=C(CSC1=NNC(c2ccccn2)S1)Nc1ccccc1 (stereo not given),-4,-2,0,13,7,7,/,/,
CCc1ccccc1NC(=O)CCc1c(C)nn(-c2ccc(N3CCOCC3)nn2)c1C,-3,0,-1,6,5,-2,/,/,
O=c1[nH]c(=S)[nH]c2c1C(c1ccc(Br)cc1)c1c([nH]c(=S)[nH]c1=O)O2,45*,-71*,112*,39*,32*,2,-0.12,-49,Sypro dye melt=-26
C[C@H](CO)N1C[C@H](C)[C@@H](CN(C)Cc2ccc(Cl)c(Cl)c2)Oc2ccc(NC(=O)Cn3cnnn3)cc2C1=O,-3,/,2,/,2,2,/,/,
O=C(Cn1nc(C(=O)O)c2ccccc2c1=O)Nc1cccc(S(=O)(=O)N2CCCCCC2)c1,-5,/,0,/,12,-6,/,/,
CCOCCCn1c(=NC(=O)c2cccs2)c(C#N)cc2c(=O)n3cccc(C)c3nc21,13*,-37*,14,138*,13,106*,0.24,/,
CCN1CC=C2C(C1)C(c1ccc(Cl)s1)C(C#N)=C(N)C2(C#N)C#N (stereo not given),21*,?,36,102*,81*,76*,-0.04,0,
